In the library only some 1.1% were active in any assay of this set; here they are far more common.
a7 integrin act: activators of alpha7 integrin expression for muscular dystrophy; alpha7betagal myoblasts, beta-gal FDG fluorescence, 48 h; hit rate 0.064% among 350,000; Potency, µM (doses to about 38.3 µM), for the others: top-dose activation, actives largely listed as activators;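 also: potency is read from the fitted curve at half-maximal effect; 100% = response of the positive control SU9516; nearly all actives have a fitted effect of over 60% in size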
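alpha7betagal+/- myoblasts (passage 13, 250/well) treated 48 h at 37C with compounds at 1:260 dilution of DMSO stock. Lysed, then beta-galactosidase activity read as FDG fluorescence (ex 480/em 540) after 30 min, with pre-read for autofluorescence.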
gsp agonist: agonists of gsp mutant (McCune-Albright syndrome); Potency, µM (top dose mostly 76.9 µM), for the others: top-dose activation (cAMP increase), actives largely listed as activators; gsp mutant cells, cAMP HTRF, 30 min; hit rate 0.13% among 340,000; active = well fitted activation curve with a large enough effect; inconclusive = small, poorly fitted or top-dose-only effect, or another doubt; inactive = no such curve, though single readings can be large or run the other way; cell line not stated here;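 also: phosphodiesterase inhibitor Ro 20-1724 added with compounds to block cAMP breakdown; potency is read from the fitted curve at half-maximal effect; nearly all actives have a fitted effect of over 60% in size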
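Cells in DMEM/10% FBS with G418 were pretreated with compounds in DMSO plus […] (300 uM stock) for 30 min at 37C. cAMP was measured by HTRF (cAMP-d2 plus anti-cAMP antibody-K) after 30 min at room temperature.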
gsp antagonist: gsp mutant antagonism | gsp-mutant cells, cAMP HTRF, 30 min | Potency, µM (series often up to 76.9 µM), inactives show top-dose activity change, negative = inhibition, actives largely listed as inhibitors | AID 624288 | hit rate 0.4% among 340,000; calls by dose curve; cell line not stated here;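 also: intracellular cAMP measured with PDE inhibitor Ro 20-1724 present during compound exposure; potency is read from the fitted curve at half-maximal effect; % is scaled to controls: 0 for no effect and ±100 for the full control effect; nearly all actives have a fitted effect of over 65% in size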
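Cells in G418 medium, seeded 16-24 h, 37C; buffer exchange to DPBS + 1 mM CaCl2, 0.5 mM MgCl2, 0.05% BSA; cpds in DMSO + […] (300 uM stock), 30 min 37C; HTRF cAMP detection.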
S-ASM inh: inhibitors of human secretory acid sphingomyelinase. P17405. placental ASM, HMU-PC fluorogenic substrate, 60 min. Potency, µM (titrated, usually from 57.5 µM), for inactives: at the highest dose activity change, negative = inhibition, actives largely listed as inhibitors. hit rate 0.006% among 340,000. AID 504937; also: potency is read from the fitted curve at half-maximal effect
Target sequence (P17405 47-631 limits assumed): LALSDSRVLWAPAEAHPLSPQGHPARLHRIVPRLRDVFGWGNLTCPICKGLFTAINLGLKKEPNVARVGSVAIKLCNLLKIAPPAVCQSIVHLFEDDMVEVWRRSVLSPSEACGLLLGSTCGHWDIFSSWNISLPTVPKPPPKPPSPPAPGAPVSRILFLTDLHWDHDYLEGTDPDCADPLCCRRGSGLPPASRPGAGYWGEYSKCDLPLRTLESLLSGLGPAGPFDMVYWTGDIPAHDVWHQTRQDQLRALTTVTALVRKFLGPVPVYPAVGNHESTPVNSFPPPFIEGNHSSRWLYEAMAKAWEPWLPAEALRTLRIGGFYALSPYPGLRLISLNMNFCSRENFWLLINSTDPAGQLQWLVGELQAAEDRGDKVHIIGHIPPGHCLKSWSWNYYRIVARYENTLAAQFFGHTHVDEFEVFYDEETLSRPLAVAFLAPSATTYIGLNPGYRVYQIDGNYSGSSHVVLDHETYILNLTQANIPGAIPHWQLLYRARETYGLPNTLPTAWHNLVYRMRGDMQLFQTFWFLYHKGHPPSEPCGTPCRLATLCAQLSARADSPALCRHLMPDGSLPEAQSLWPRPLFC
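Steps: dispense placental human ASM, pin compound, wait 10 min at room temperature, add HMU-PC0 substrate at 9 uM final, incubate 60 min at 37 °C, add stop solution raising pH to 10, read fluorescence.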
RXFP1 antagonist: antagonists of human relaxin receptor RXFP1 | AID 1259400 | hit rate 0.59% among 350,000 | HEK293-RXFP1, relaxin-stimulated cAMP HTRF, 30 min; active compounds read low | activity change, negative = inhibition, % at 57.5 µM;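 active = activity change of -60% or lower, but not beyond a set lower limit; inconclusive = change between -60% and -40%, or beyond the set limit; inactive = change above -40%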; also: % is scaled to controls: 0 for no effect and ±100 for the full control effect
RXFP1 agonist: agonists of human relaxin receptor RXFP1. Potency, µM (highest dose often 57.5 µM), without a hit: at the top dose activation, usual class: activators. HEK293T-RXFP1 cAMP TR-FRET, 30 min; response scale: percent of porcine relaxin response, buffer zero. hit rate 0.3% among 370,000. Q9HBX9; also: potency is read from the fitted curve at half-maximal effect; % is scaled to controls: 0 for no effect and ±100 for the full control effect; nearly all actives have a fitted effect of over 60% in size
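HEK293 cells stably expressing RXFP1, treated 30 min at 37C with compounds plus PDE4 inhibitor Ro 20174; cAMP measured by HTRF TR-FRET. Normalized to buffer and 29 nM porcine relaxin; EC50 by Hill fit.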
Numbers without * were called inactive; i = inactive; ? = inconclusive; . = not tested or not shown; [ ] = another dose, or the depositor's remark. Unless noted, calls follow the shape of the dose curve; as a rule, active = well fitted curve in the direction sought with a large enough effect; inconclusive = small, poorly fitted or top-dose-only effect, or another doubt; inactive = no such curve, though single readings can be large; an effect the other way counts as inactive or inconclusive.

SMILES	a7 integrin act	gsp agonist	gsp antagonist	S-ASM inh	RXFP1 antagonist	RXFP1 agonist
CCCCOc1cccc(C2/C(=C(\O)c3ccc4c(c3)OCCO4)C(=O)C(=O)N2CCN2CCOCC2)c1 (centres undefined)	8%	16µM*	-3%	-3%	2	25µM*
CC(C)Cn1c(N)c(C(=O)COC(=O)c2ccc(Cl)cc2)c(=O)n(C)c1=O	-23%	-8%	?	-13%	-12	-3%
CC(=O)N(CC(O)CN(C(C)=O)c1c(I)c(C(=O)NCC(O)CO)c(I)c(C(=O)NCC(O)CO)c1I)c1c(I)c(C(=O)NCC(O)CO)c(I)c(C(=O)NCC(O)CO)c1I (centres undefined)	.	.	.	.	-8	.
Cc1sc2nc[nH]c(=S)c2c1-c1ccccc1	0%	9%[15.4 µM]	-14%	1%	-91*	3%
COc1ccc(-c2cn[nH]c2-c2ccc(OCc3ccccc3)cc2O)cc1OC	-26%	-9%[15.4 µM]	-28%	-9%	-26	3%
CCC(CC)NC(=O)c1cccc([N+](=O)[O-])c1C	13%	29%	1%	5%	0	6%
CC(C)Cn1c(N)c(C(=O)COC(=O)/C=C/c2ccccc2)c(=O)n(C)c1=O	-39%	4%[15.4 µM]	35µM*	-5%	-18	0%
O=C(CSc1n[nH]c(=O)n1C1CC1)Nc1ccc(F)c(Cl)c1	-15%	23%	-1%	-5%	-78*	.
Cc1noc(NS(=O)(=O)c2ccc(N/C=C\C(=O)c3ccncc3)cc2)c1C	10%	20µM*	22%	-3%	8	?
O=C(c1ccco1)N1CCNCC1	.	.	.	.	16	.
O=C(NNC(=O)c1cc(-c2ccccc2)nc2ccccc12)Nc1cccc(Cl)c1	-19%	11%	?	-30%	-24	1%
Cc1nnc(NC(=O)CCCCCN2C(=O)C3C4C=CC(C4)C3C2=O)s1 (centres undefined)	0%	-119%	50µM*	3%	.	2%
Cc1ccc(C(=O)N/N=C\c2ccc(-c3ccc([N+](=O)[O-])cc3)o2)cn1	-16%	8%	-6%	-2%	-3	-2%
CCOC(=O)N1CCC(n2c(=O)[nH]c3cc(Cl)ccc32)CC1	.	.	.	.	-20	.
COC(=O)C(Cc1csc2ccc(Cl)cc12)NC(=O)c1ccc(Cl)cc1 (centres undefined)	7%	4%	-15%	-13%	-68*	-1%
N#CC(C#N)=C1NC(N)=C(C#N)C(c2ccccc2)=C1C#N	.	.	.	.	.	28µM*
CCOC(=O)c1cnc2c(C)cc(C)cc2c1Nc1cccc(C(=O)O)c1	.	.	.	.	.	-3%
CCN1C(=O)[C@@H]2[C@@H](c3ccc(-c4ccc(F)cc4)c(OC)c3)N3CCC[C@@]3(C(=O)OC)[C@@H]2C1=O	-21%	.	-17%	-2%	.	.
O=C(NC1CC1)c1cccc(Nc2ccc(-c3ccc4c(c3)OCCO4)nn2)c1	4%	-18%	32µM*	-6%	-19	-3%
CCCCN1C(=O)C(O)(c2c(C)[nH]c3ccccc23)c2cc(Br)ccc21 (centres undefined)	.	.	.	.	-103*	0%
CCCn1c(CN2CCCCC2C)nc2c1c(=O)n(C)c(=O)n2C (centres undefined)	-18%	-74%	8%	2%	-6	3%
Cc1cc(/C=N/NC(N)=S)c(C)n1-c1ccc(Cl)c(Cl)c1	-8%	-2%[15.4 µM]	17%	-1%	-105*	3%
O=c1[nH]c2ccccc2c(=O)n1CCCl	.	.	.	.	11	.
COc1ccc(N(Cc2cccs2)C(=O)COc2cc(C)c(Cl)c(C)c2)cc1	.	.	.	.	-69*	-2%
Cn1c(=O)c2[nH]c(N=NN3CCCCC3)nc2n(C)c1=O	0%	?	7%	-1%	3	.
SMILES	a7 integrin act	gsp agonist	gsp antagonist	S-ASM inh	RXFP1 antagonist	RXFP1 agonist
COc1ccc(NC(=O)COc2ccccc2C(N)=O)cc1S(=O)(=O)N1CCCCC1	-7%	-1%	.	.	9	.
CC1=Nc2ccccc2/C1=C/c1c(N)n2c(S(=O)(=O)C(C)C)nsc2nc1=O	-9%	-1%[15.4 µM]	?	16%	-18	0%
CCc1ccccc1-n1nnc(-c2nc(-c3ccccc3F)no2)c1C	.	.	.	.	-4	0%
COc1cccc(CN2CC(C(=O)NCc3cccc(N4CCCC4)c3)CCC2=O)c1 (centres undefined)	-32%	-44%	3.2µM*	3%	1	2%
N/C(=N\OC(=O)COc1ccc2ccccc2c1Br)c1cccnc1	.	.	.	.	.	16µM*
COc1ccccc1NC(=O)Cn1c(C)cc(=O)c2cccc(OC)c21	-23%	1%[15.4 µM]	28µM*	-3%	-11	1%
Cc1ccccc1NC(=O)Cn1c(=O)n(Cc2ccco2)c(=O)c2cccnc21	.	.	.	.	.	0%
CC1(C)Cc2c(sc3nc(-c4ccccc4)n(N)c(=O)c23)CO1	14%	-21%	1%	-4%	2	4%
COc1ccc(Nc2c3c(nc4ccc(NC(=O)/C=C/c5cccc(OC)c5OC)cc24)CCCC3)cc1OC	.	.	.	.	-8	5%
CCC(C(=O)NCCc1ccc(SC)cc1)n1nc(C)c2c(C)n(-c3ccc(C)cc3)nc2c1=O (centres undefined)	.	.	.	.	-5	1%
Nc1cc2c3ccccc3ccc2c2ccccc12	-26%	11%[15.4 µM]	-15%	i	12	.
COc1cccc2cc(C(=O)C3=C(O)C(=O)N(Cc4ccco4)C3c3cccnc3)oc12 (centres undefined)	-38%	10µM*	-2%	-4%	8	25µM*
COc1cccc(-n2cc(C(=O)Nc3ccccc3C(N)=O)c3ccccc3c2=O)c1	.	.	.	.	0	0%
COc1ccc(CNCCC(c2ccc3c(c2)OCO3)c2ccccc2OC)cc1 (centres undefined)	.	.	.	.	-72*	0%
COc1ccc(OC)c(NC(=O)COC(=O)CNC(=O)c2ccc(OC)c(OC)c2)c1	5%	1%	-5%	1%	-14	2%
COc1ccc(-c2cn3nc(SCC(=O)Nc4cccc(C)c4C)ccc3n2)cc1	.	.	.	.	19	?
O=C(NCCCCc1ccccc1)c1nn(-c2ccccc2F)nc1CO	.	.	.	.	-66*	-5%
N#Cc1nc(COc2cccc(Cl)c2)oc1NCCc1ccccc1	.	.	.	.	-30	-1%
